Compound activity (PubChem)
GPR151 activ = activates the human receptor GPR151 | Q8TDV0 | PathHunter beta-arrestin GPR151 cells, luminescence | activation, % at 11.2 µM | hit rate 1% among 650,000 | AID 1508602; in the data active = activation above about 4.9%;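 also: 0% = median of compound wells and 100% = cells with positive control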
TEAD-YAP inh = TEAD-YAP interaction inhibition. AID 1259422. inhibition, % at 9.12 µM. HEK-TIYL cells, TEAD-Gal4/YAP UAS-luciferase luminescence. hit rate 1.4% among 640,000; in the data active = inhibition above about 32%;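 also: 0% = median of test compound wells and 100% = reference inhibitor wells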
MITF inh = blocks human microphthalmia-associated transcription factor; O75030; AlphaScreen MITF homodimerization, bead proximity signal; inhibition, % at 2.6 µM; hit rate 0.91% among 650,000; AID 1259374; in the data active = inhibition above about 50%;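 also: 0% = vehicle wells with protein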
FBW7 activator = human FBW7 E3 ligase activation, primary screen. hit rate 0.13% among 650,000. AlphaScreen FBW7–phospho-cyclin E peptide binding, activator screen. AID 1259310. Q969H0. normalized activity (activation), % at 26.1 µM; in the data active = normalized activity above about 1.9%;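 also: purified mutant Fbw7 with reduced substrate affinity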
Target sequence (Q969H0 whole entry, looked up): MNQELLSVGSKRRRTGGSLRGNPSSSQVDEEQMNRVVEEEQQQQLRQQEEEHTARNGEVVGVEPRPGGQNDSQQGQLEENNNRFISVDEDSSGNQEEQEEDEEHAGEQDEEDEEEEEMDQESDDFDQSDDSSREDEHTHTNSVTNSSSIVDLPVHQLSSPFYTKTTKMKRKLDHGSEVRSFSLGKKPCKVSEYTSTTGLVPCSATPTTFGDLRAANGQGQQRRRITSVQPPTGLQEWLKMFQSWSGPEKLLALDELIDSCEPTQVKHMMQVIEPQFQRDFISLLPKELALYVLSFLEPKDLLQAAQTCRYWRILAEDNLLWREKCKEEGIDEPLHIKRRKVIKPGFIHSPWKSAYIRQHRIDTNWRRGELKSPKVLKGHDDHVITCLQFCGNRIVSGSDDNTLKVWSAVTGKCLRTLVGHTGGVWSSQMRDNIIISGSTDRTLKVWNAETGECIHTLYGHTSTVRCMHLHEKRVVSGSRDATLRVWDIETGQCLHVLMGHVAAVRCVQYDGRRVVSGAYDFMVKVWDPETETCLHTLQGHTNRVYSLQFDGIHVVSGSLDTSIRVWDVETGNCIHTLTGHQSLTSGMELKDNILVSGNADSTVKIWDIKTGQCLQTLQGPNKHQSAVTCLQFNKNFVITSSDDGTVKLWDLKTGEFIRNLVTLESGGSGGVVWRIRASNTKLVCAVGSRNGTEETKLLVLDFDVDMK
MITF confirm = confirmation of human MITF inhibitors; hit rate 16% among 4,700; shares compounds with MITF inh; AlphaScreen MITF homodimerization, biotin/His-MITF beads; inhibition, % at 2.6 µM;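 active = inhibition above a cutoff derived from the DMSO control wells, cut at about 28% in these data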;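 also: 0% = MITF dimer wells with DMSO only; inhibitors lower the bead chemiluminescence by keeping MITF from dimerizing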
AS interf ctr = optically interferes with AlphaScreen signal. shares compounds with MITF inh. LysRS AlphaScreen counterscreen, signal interference, triplicate. inhibition, % at 2.6 µM. hit rate 7.6% among 4,700. AID 1259376;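 active = inhibition above a cutoff derived from the DMSO control wells, cut at about 30% in these data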
* marks the source's active call; other numbers are inactive results; / = no result shown; ! = repeats disagree. Shown are actives, neighbours in structure and some others; about 3.5% of the full set was active somewhere.

SMILES	GPR151 activ	TEAD-YAP inh	MITF inh	FBW7 activator	MITF confirm	AS interf ctr
c1ccc(-c2nc(NC3CC3)c3ncn(-c4ccccc4)c3n2)cc1	-2.5	4.8	-2.4	-0.2	/	/
O=C1C2CC=CCC2C(=O)N1CC(=O)N(Cc1ccccc1)C1CCS(=O)(=O)C1 (centres undefined)	-0.9	5.7	15.2	0.0	/	/
O=C(NCc1ccc(F)cc1)C1CC(=O)N(c2ccc(F)cc2)C1 (centres undefined)	-0.8	-4.4	72.8*	0.1	9.1	14.1
CCCCOc1ccc(/C=c2\sc3nc(-c4ccc(Cl)cc4)nn3c2=O)cc1	1.1	0.3	-3.6	0.0	/	/
Cc1cnc(NC(=O)CN2CCC(O)(c3ccc(F)cc3)CC2)s1	-0.5	2.8	8.4	-0.1	/	/
CCNc1cc(N(CC)CCO)c2noc3c2c1C(=O)c1ccccc1-3	-1.6	7.4	46.9	-1.2	/	/
CC1CCCC(NC(=O)CN(C)S(=O)(=O)c2cccc3cccnc23)C1C (centres undefined)	-0.1	-4.3	64.4*	0.7	9.6	10.1
C=CCN(c1ccccc1)S(=O)(=O)c1ccc(F)c(C(=O)NCC(OC)OC)c1	0.6	3.1	7.6	0.1	/	/
CN(CCc1ccccc1)C1CCCN(Cc2ccccn2)C1 (centres undefined)	0.4	7.6	10.9	-0.2	/	/
CC1CCCC(N2CCN(Cc3cccc(Cl)c3)CC2)C1 (centres undefined)	0.8	-5.5	67.3*	0.1	0.9	-6.0
Cc1ccsc1CN1CCN(Cc2ccc3c(c2)OCO3)CC1	0.3	0.3	55.7*	-0.1	2.1	5.4
OCCn1c2ccccc2c2ccccc21	2.5	-4.8	-3.4	0.0	/	/
CN1CCN(CC(O)Cn2cc(C=O)c3ccccc32)CC1 (centres undefined)	2.2	-15.1	65.8*	-0.1	-0.1	-4.9
CCN1CCN(S(=O)(=O)c2ccc(F)c(C(=O)Nc3cccc(Cl)c3)c2)CC1	-1.2	-2.2	8.4	-0.1	/	/
CCOC(=O)c1oc2ccccc2c1NC(=O)C1CCCCC1	-0.4	-3.7	9.9	1.1	/	/
COC(=O)c1ccc(C2Oc3c(OC)cccc3C3CC(c4ccc(OC)cc4)=NN32)cc1 (centres undefined)	-0.7	-43.4	-4.5	-0.2	/	/
COc1ccc(C(CNCCC(=O)O)N(C)C)cc1 (centres undefined)	-1.2	-4.7	55.1*	0.5	-0.9	-1.2
CC(C)Oc1ccccc1OCCN(C)C	0.4	5.2	75.3*	-0.3	7.1	14.6
Clc1ccccc1CN1CCC(N2CCCCC2)CC1	-0.8	6.4	-4.3	-0.1	/	/
c1ccc(Nc2nc(Nc3ccc(N4CCOCC4)cc3)nc3c2ncn3-c2ccsc2)cc1	0.2	11.3	9.2	0.0	/	/
COc1ccc(C(=O)Cc2ccc(OC)c(OC)c2)c(OC)c1	3.6	-2.1	-4.8	0.2	/	/
COc1ccc(CNC(=O)c2cnn3c2NC(c2ccc4c(c2)OCO4)CC3C(F)(F)F)cc1 (centres undefined)	0.8	-20.9	68.3*	0.1	-8.8	-2.7
COc1cccc(Nc2nc(-c3ccccc3Cl)nc3ccccc23)c1	-0.3	27.8	52.3*	-0.1	2.7	9.3
CC(C)N1CCN(S(=O)(=O)c2ccccc2)CC1	-0.9	8.6	36.2	-0.2	/	/
O=C(CN1CCN(C2CCCCC2)CC1)Nc1ccc(C(=O)N2CCOCC2)cc1	-0.8	-0.9	56.4*	1.1	9.5	13.3
SMILES	GPR151 activ	TEAD-YAP inh	MITF inh	FBW7 activator	MITF confirm	AS interf ctr
O=Cc1cc(Cl)c(OCC(=O)O)c(Cl)c1	0.4	0.1	-17.1	0.1	/	/
COc1ccc(OC)c(CN2CCN(C3CCC(C)CC3)CC2)c1 (centres undefined)	1.1	1.8	57.1*	0.1	8.6	-3.6
O=[N+]([O-])c1ccc(N2CCN(Cc3ccncc3)CC2)cc1	0.6	8.2	60.8*	0.1	-0.3	-0.7
N#C/C(=C\c1ccccc1)c1nn(CCO)c(N)c1C#N	1.8	-16.7	15.5	0.2	/	/
Cc1sc(NC(=O)c2ccc(Cl)s2)c(C(N)=O)c1-c1ccc(F)cc1	0.7	36.0*	7.5	0.1	/	/
CCN(CC(=O)Nc1ccc2c(c1)OCCO2)CC(=O)Nc1ccccc1C(F)(F)F	-0.5	1.7	88.8*	-0.3	13.6	15.3
Cc1cc(C)c(OCCCNCCN(C)C)c(Br)c1	1.7	0.8	54.6*	-0.5	3.2	20.6
CCOC(=O)C1=C(C)N=c2s/c(=C/c3cccc([N+](=O)[O-])c3O)c(=O)n2C1c1ccc(OC)cc1 (centres undefined)	-0.9	9.8	1.0	0.0	/	/
COc1ccccc1C(NC(=O)Cc1ccccc1)c1ccc2cccnc2c1O (centres undefined)	0.0	29.3	22.4	-1.0	/	/
CC1CCN(Cc2ccc(-c3nnn(CC(=O)Nc4ccc(F)cc4)n3)cc2)CC1	-0.1	-0.3	87.9*	0.1	9.6	15.6
O=C(O)CCCC[C@H]1SC[C@H]2NC(=O)N[C@H]21	1.4	-11.8	116.8*	-0.5	122.8*	100.6*
O=C(c1cccs1)N1CCC(N2CCCCCC2)CC1	-2.0	9.3	55.5*	0.6	-7.0	-6.6
COc1ccc(OC)c(CN2CCN(Cc3ccc(OC)c(Br)c3)CC2)c1	-0.8	4.6	65.7*	-0.2	10.7	17.8
CCCCCCOc1ccc(C(=O)OCC(=O)c2ccccc2)cc1	-1.3	9.1	-4.4	-0.1	/	/
CCC(=O)N1CCc2cc(S(=O)(=O)N3CC(C)CC(C)C3)ccc21 (centres undefined)	3.1	-5.5	80.9*	0.0	4.9	13.9
CCOC(=O)c1sc2nc(SCC(=O)Nc3cccc(C(F)(F)F)c3)n(Cc3ccccc3OC)c(=O)c2c1C	-1.7	-6.6	-5.0	-0.2	/	/
COc1ccc(C2=CC(c3ccc(OC)c(OC)c3)n3ncnc3N2)cc1 (centres undefined)	-1.2	43.1*	12.2	0.1	/	/
Cc1cccc(NC(=O)CNCc2cccnc2)c1C	-0.3	-4.2	83.2*	0.0	4.7	10.6
COC(=O)c1ccc(C)c(NS(=O)(=O)c2ccc(OC)c(OC)c2)c1	1.1	-1.3	4.2	-0.4	/	/
COc1ccc(NC(=O)CN(C)C(C)C(=O)N2CCCCC2)cc1 (centres undefined)	2.0	-0.3	65.7*	-0.2	-3.0	12.1
O=C1C2C3c4ccccc4C(c4ccccc43)C2C(=O)N1c1ccc(F)cc1 (centres undefined)	-0.8	-5.5	10.8	0.0	/	/
C=C(C)CN(CC)Cc1ccc([N+](=O)[O-])o1	1.5	-1.8	64.9*	-0.2	23.2	16.1
CN(CCc1ccccn1)C(=O)c1ccccc1	-0.1	3.8	59.5*	-0.2	-9.2	-2.4
COc1cc(CN2CCN(CC3CC4C=CC3C4)CC2)cc(OC)c1OC (centres undefined)	-0.4	10.7	56.0*	0.4	-2.5	-0.3
O=C(CSc1ccc2nnc(-c3ccncc3)n2n1)Nc1ccccc1C(F)(F)F	1.5	3.6	2.8	0.0	/	/
CCOC(=O)C1CCN(c2c(NCc3ccc(N(C)C)cc3)c(=O)c2=O)CC1	0.9	0.9	5.3	0.0	/	/
CCn1c(Cc2ccccc2)nnc1SCC(=O)NC(C)(C)C	1.6	-16.7	-1.8	-0.1	/	/
